Screens as filed in PubChem BioAssay.
TCR act = T cell receptor activation; primary human leukocytes, anti-CD3, IL-2 HTRF, 48 h; Potency, µM (highest dose often 9.22 µM), for the others: at the top dose activation of IL-2 secretion, actives largely listed as activators; 330,000 tested, under 10 active; AID 504894; note: % of control where 0% means no effect
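Compounds are tested in HTS on primary human leukocytes co-incubated with a-CD3 beads for 48 hr. IL-2 output is measured by time-resolved FRET.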
ClpP mod = qHTS Assay for Activators of ClpP; ATP-dependent Clp protease proteolytic subunit (Bacillus subtilis (strain 168)), P80244; purified B. subtilis ClpP, FRET peptide cleavage, 20 min; Potency, µM (titrated, usually from 57.5 µM), for inactives: at the highest dose activity change, negative = active; 340,000 compounds, 1.9% hits; active = well fitted falling curve with a large enough effect; inconclusive = small, poorly fitted or top-dose-only effect; inactive = no such curve, though single readings can be large or run the other way; note: potency is the fitted concentration of half-maximal effect; the source files actives as falling curves though it sought activators and does not explain the sign; nearly all actives have a fitted effect of over 65% in size
Target sequence (P80244 whole entry, looked up): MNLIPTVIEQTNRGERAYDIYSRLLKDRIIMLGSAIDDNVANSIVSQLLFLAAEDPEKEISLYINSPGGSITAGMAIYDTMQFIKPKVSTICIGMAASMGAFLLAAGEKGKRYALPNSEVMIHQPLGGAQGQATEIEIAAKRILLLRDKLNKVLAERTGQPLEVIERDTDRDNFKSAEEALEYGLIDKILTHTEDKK
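FRET quenching reversal measured ClpP activation: 10 microg/mL B. subtilis ClpP at pH 8 with the FRET-FV decapeptide, read at 430 nm after 320 nm excitation. The 20-min minus 0-min signal was scaled between DMSO/no-enzyme wells and ADEP (5.8 microM final).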
uPA surface inh = blocks generation of uPA at the cell surface; cell surface uPA generation assay, qHTS; Potency, µM (doses to about 38.3 µM), without a hit: top-dose activity change, negative = inhibition, usual class: inhibitors; 330,000 compounds, 0.31% hits; active = well fitted inhibition curve with a large enough effect; inconclusive = small, poorly fitted or top-dose-only effect; inactive = no such curve, though single readings can be large or run the other way; tested in mouse RAW 264.7 cells; note: potency is the fitted concentration of half-maximal effect; % is set by controls: 0 for no effect and ±100 for the full control effect; nearly all actives have a fitted effect of over 55% in size
Sfp inh = Sfp phosphopantetheinyl transferase inhibition; Biochemical Sfp PPTase activity, qHTS; Potency, µM, without a hit: largest response in the series, negative = inhibition, usual class: inhibitors; 310,000 compounds, 3.5% hits;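 note: the enzyme is Sfp with the accession as filed and its product quenches rhodamine fluorescence; potency is the fitted concentration of half-maximal effect; 0% = enzyme reaction without inhibitor and -100% = no enzyme wells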
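Fluorescence-quenching assay with 15 nM Sfp, 5 uM rhodamine-CoA and 12.5 uM BHQ-2-labelled ybbR peptide in pH 7.6 Hepes/MgCl2 buffer. Enzyme was pre-incubated with compound for 15 min at room temperature. Rate was taken from the 30-min fluorescence change (525/598 nm).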
ClpP validation = inhibits B. subtilis ClpP protease, hit validation. shares compounds with ClpP mod. AID 743245. 470 compounds, 40% hits. purified B. subtilis ClpP, FRET-FV substrate cleavage, 20 min. Potency, µM (titrated, usually from 57.5 µM), for the others: at the top dose activity change, negative = inhibition, actives largely listed as inhibitors; note: potency is the fitted concentration of half-maximal effect; % is set by controls: 0 for no effect and ±100 for the full control effect; nearly all actives have a fitted effect of over 70% in size
The depositor's hits bear a star; ? = inconclusive; . = no result shown; [ ] = remark or other dose. The list is not random: actives were taken first. Their share in the collection is about 4.2%. Unless noted, calls come from the whole dose curve; as a rule, active = well fitted curve in the direction sought with a large enough effect; inconclusive = small, poorly fitted or top-dose-only effect, or another doubt; inactive = no such curve, though single readings can be large; an effect the other way counts as inactive or inconclusive.

SMILES	TCR act	ClpP mod	uPA surface inh	Sfp inh	ClpP validation
Cc1cc(C)cc(C(=O)N(Cc2ccco2)c2c(N)n(Cc3ccccc3)c(=O)[nH]c2=O)c1	7.3%	10µM*	-0.8%	.	-1.3%
COc1ccc2nc3n(c(=O)c2c1)-c1cc2ccccc2cc1C(=O)NC3Cc1ccccc1 (stereo not drawn)	.	5.62µM*	.	.	?
Cc1ccc(NC(=O)COC(=O)COc2ccc3ccc(=O)oc3c2)cc1[N+](=O)[O-]	-7.0%	104.3%	4.4%	.	19.3µM*
Clc1ccccc1N=Nc1ccccn1	7.1%	2.1%	2.8%	.	.
CC1CC2C3CCC4=CC(=O)C=C[C@]4(C)[C@@]3(Cl)C(O)C[C@]2(C)C1(OC(=O)c1ccco1)C(=O)CCl (stereo partly drawn)	.	.	.	3.0%	.
CCc1nn2c(-c3ccccc3OC)ccnc2c1-c1ccc(F)cc1	.	-2.2%	.	.	.
CN(C)c1ccc(C(CNC(=O)c2c(F)cccc2Cl)N2CCOCC2)cc1 (stereo not drawn)	.	0.1%	.	.	.
O=C(NCCCN1CCCC1=O)C1CCN(S(=O)(=O)N2CCOCC2)CC1	1.8%	10µM*	0.3%	14.9%	-0.4%
CC(C)C1OC2(C)OC(=N)C1(C#N)C(C#N)(C#N)C2c1ccccc1 (stereo not drawn)	-2.5%[46.1 µM]	0.9%	-9.9%	24.3%	.
CCCSc1nc2c(c(=O)[nH]c(=O)n2C)n1Cc1ccc(C)cc1	-1.5%	-2.5%	-5.4%	-4.0%	.
Cc1cc(C)c2c(=O)c3c(oc2c1)C(=O)N(Cc1ccco1)C3c1ccccc1F (stereo not drawn)	.	0.4%	.	.	.
CCC(C)NC(=O)c1cnn2c(C)c3c(nc12)CCCC3 (stereo not drawn)	.	10µM*	.	2.2%	21.7µM*
COc1cccc(-c2nc(-c3ccc(NC(=O)c4cccs4)cc3)no2)c1	-3.7%	41.0%	-2.8%	8.8%	?
CCCNC(=O)c1ccc(C2SCC(=O)N2Cc2ccccc2)cc1 (stereo not drawn)	-3.8%[46.1 µM]	2.51µM*	2.2%	-21.7%	-0.9%
Cc1cccc(C)c1NC(=O)C(c1ccc(-c2ccccc2)cc1)n1c(=O)c(-c2cc3ccccc3[nH]2)nc2ccccc21 (stereo not drawn)	.	40.4%	.	.	10.7%
CC1(/[N+]([O-])=C/c2ccccc2F)CCCCC1=O (stereo not drawn)	1.7%	.	0.8%	10.6%	.
CNC(=O)/C(=C\c1ccco1)NC(=O)c1ccco1	3.7%	?	0.5%	11.4%	.
CC(C)c1nc2oc3c(NCC4CCCO4)ncnc3c2c2c1COC(C)(C)C2 (stereo not drawn)	-1.5%	7.08µM*	-0.6%	9.8%	21.7µM*
CC1CN(C(=O)Nc2ccc3c(c2)OCCO3)CC(C)O1 (stereo not drawn)	-2.7%	3.55µM*	8.4%	22.0%	-1.1%
Nc1c(C(=O)Nc2cccc(Cl)c2Cl)sc2nc(-c3cccnc3)ccc12	7.5%[46.1 µM]	3.98µM*	1.8%	-1.4%	0.4%
COc1cc(CNCCN2CCOCC2)ccc1OCc1c(Cl)cccc1Cl	13.0%[46.1 µM]	.	.	10.9%	.
CC1=C(c2ccc(C)cc2)S(=O)(=O)N(Cc2ccc(C(=O)NCc3ccccc3)cc2)C1=O	.	5.01µM*	.	.	-2.5%
Cc1cc(=O)oc2cc(OCC(=O)OCC(=O)NCc3ccc4c(c3)OCO4)ccc12	-1.9%	199.0%	1.1%	-3.9%	-26.0%
CCCCCNc1nc(-c2ccccc2)cs1	.	.	.	-0.5%	.
O=C1Nc2ccc(F)cc2C12Nc1ccccc1-c1nnc(SCc3ccccc3F)nc1O2 (stereo not drawn)	0.9%	39.9%	2.1%	2.3%	10.1%
SMILES	TCR act	ClpP mod	uPA surface inh	Sfp inh	ClpP validation
O=C(Nc1ccccc1OC(F)F)c1oc2ccccc2c1COc1ccccc1	-3.3%[46.1 µM]	288.7%	10.5%	-6.5%	19.3µM*
CCOc1ccc(-c2nnc(NC(=O)COc3ccccc3F)o2)cc1	.	-17.5%	.	.	.
O=C(CCSCc1ccccc1Cl)NCc1ccco1	0.6%	-0.7%	-4.4%	15.5%	.
Cc1ccc(Cn2ccn(CC(=O)Nc3ccccc3C(F)(F)F)c(=O)c2=O)cc1	.	-0.3%	.	.	.
Cc1c(Nc2cc(Cl)c3nonc3c2[N+](=O)[O-])c(=O)n(-c2ccccc2)n1C	-12.0%	.	27.6%	?	.
COc1cccc(CNC(=O)C2CCC(CNS(=O)(=O)c3ccc(Br)s3)CC2)c1 (stereo not drawn)	.	0.5%	.	.	.
O=C(NCc1cnn(-c2ccccc2)c1)C1CCC(=O)N(C2CC2)C1 (stereo not drawn)	0.9%	-1.2%	4.1%	16.3%	.
O=S1(=O)CCN2C=C(Cl)C=C(Cl)C2=N1	2.3%	0.6%	-0.2%	14.6%	.
Cc1ccc(-n2c(-c3ccco3)nc3nc4ccccc4nc32)cc1F	3.1%	2.82µM*	4.3%	1.0%	?
CCCN1CNc2c(c(=O)[nH]c(=S)n2CCc2c(Cl)cccc2Cl)C1	.	-0.6%	.	.	.
CC(=O)c1ccc(NC(=O)Nc2sc(NS(=O)(=O)c3ccccc3)nc2C)cc1	12.0%	.	4.2%	?	.
COc1ccc(C(=O)N2CCC[C@@]3(CCN(Cc4nccs4)C3)C2)cc1	.	.	.	14.5%	.
c1cncc(-c2nnc(-c3ccco3)o2)c1	-16.3%	3.55µM*	6.9%	20.4%	24.3µM*
COc1cccc(NCc2nnc3n2CCCCC3)c1	.	-0.1%	.	.	.
COc1ccc(-c2oc3ncn4nc(COc5ccc(Cl)cc5)nc4c3c2-c2ccc(OC)cc2)cc1	.	34.9%	.	.	?
COc1ccc(C)cc1S(=O)(=O)NC1CCCCC1C (stereo not drawn)	3.7%	208.9%	2.0%	11.8%	-1.5%
Fc1cc2nc(-c3ccncc3)[nH]c2cc1F	-28.3%	3.16µM*	-1.3%	1.9%	17.2µM*
CN(CC(=O)Nc1cccc(F)c1)C(=O)CCN1C(=O)C2CC=CCC2C1=O (stereo not drawn)	1.3%	-1.5%	14.8%	.	.
CCOC(=O)C1CCCN(c2ncnc3c2oc2ccccc23)C1 (stereo not drawn)	2.9%	352.3%	-5.0%	0.3%	-2.1%
O=C1N=C(N2CCOCC2)S/C1=C1\C(=O)N(Cc2ccccc2)c2ccc(Br)cc21	.	.	.	-2.4%	.
COc1ccc(-c2cc(C(=O)NCCc3ccccc3)c3c(-c4ccccc4)[nH]nc3n2)cc1OC	.	395.5%	.	.	24.3µM*
COc1ccc(-c2cc3nc4n(c(=O)c3s2)CCCCC4)cc1	-1.5%	.	-2.6%	4.3%	.
Cc1cc2nc(-c3cc(NC(=O)c4cc5ccccc5o4)ccc3Cl)oc2cc1C	.	3.16µM*	.	.	19.3µM*
CC(C)c1ccc(Nc2ncnc3c2c(-c2ccccc2)cn3-c2ccccc2)cc1	.	2.51µM*	.	.	24.3µM*
CSc1cccc(NC(=O)c2ccc3c(c2)c(C)c(C)n3Cc2ccc(F)cc2)c1	.	7.08µM*	.	.	27.3µM*
CN(C(=O)CSc1ccccc1C(=O)O)C1CCCCC1	-0.1%	0.8%	3.2%	-1.0%	.
Cc1ccc(CSc2ncnc3c2cnn3-c2ccc(C)cc2)cc1	0.2%[46.1 µM]	-17.0%	1.9%	-8.6%	.
